Source: PubChem BioAssay (Tox21)
Values joined by “and” are separate entries in the source; they are usually repeats but may differ in a detail not shown here. Equal values may be shown once. Records with an inconclusive call do not appear. Active and inactive are the calls of the source. Unless noted, the call rests on the fitted dose curve.

assay: qHTS assay to identify small molecule agonists of the hypoxia (HIF-1) signaling pathway (AID 1224846; active means well fitted activation curve with a large enough effect in the signal ratio in the repeat runs, not every such curve was filed as active; the % refers to the signal ratio); details: HRE-bla ME-180 cells, beta-lactamase ratio, 17 h; series mostly up to 76.8 µM; activation: at the top concentration
Procedure, shortened: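 Compounds added to ME-180 cells carrying hypoxia-response-element beta-lactamase reporter (0.5% dialyzed FBS, 5 h preplating), 17 h at 37C; agonist activity detected by CCF4-AM B/G FRET read-out.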
On the % scale 0 is the no-effect control and ±100 the full control effect.

SMILES	activation	outcome
CN1C(=O)CN=C(c2ccccc2)c2cc([N+](=O)[O-])ccc21	0.738% [at 35.5 µM] (inactive)	
C1CCNCC1	-1.49% (inactive)	
O=C(O)CCCOc1ccc(Cl)cc1Cl	-0.752% (inactive)	
CNC(=O)Oc1cccc(N=CN(C)C)c1	-0.0938% (inactive)	
OCCCl	-0.965% (inactive)	
O=S(=O)(c1ccccc1)c1ccccc1	0.199% (inactive)	
Clc1ccc2ccccc2c1	0.0202% (inactive)	
O=C(NC(=O)c1cc(F)c(F)cc1Cl)Nc1cc(F)ccc1N1CCC(C(=O)O)CC1	-1.49% [at 35.5 µM] (inactive)	
Clc1ccccc1	-0.67% (inactive)	
O=C(O)COc1cc(Cl)c(Cl)cc1Cl		inactive
SCc1ccccc1	-0.0603% (inactive)	
O=C(O)c1ccc(=O)[nH]c1	-1.11% [at 35.5 µM] (inactive)	
Cc1cnc(C2=NC(C)(C(C)C)C(=O)N2)c(C(=O)O)c1 (stereo not given)	-1.54% (inactive)	
CCC[N+](CCC)(CCC)CCC	-0.532% (inactive)	
Cc1nc2ccccc2c(=O)n1-c1ccccc1Cl	1.3% (inactive)	
C[N+]1(CCC(C(N)=O)(c2ccccc2)c2ccccc2)CCCCC1	-0.246% [at 35.5 µM] (inactive)	

SMILES	activation	outcome
CCCCC(CC)COC(=O)c1c(Br)c(Br)c(Br)c(Br)c1C(=O)OCC(CC)CCCC (stereo not given)	2.69% [at 35.5 µM] (inactive)	
CC(C)C1(C)N=C(c2ncccc2C(=O)O)NC1=O (stereo not given)	-0.0171% (inactive)	
O=S(=O)(Cl)Cl	-1.07% (inactive)	
Cc1ccccc1	-0.479% (inactive)	
CCCC1CCCCN1 (stereo not given)	-0.682% [at 35.5 µM] (inactive)	
CCCC[P+](CC)(CCCC)CCCC (tested in a mixture with another compound)	0.0206% (inactive)	
C[Si](Cn1cncn1)(c1ccc(F)cc1)c1ccc(F)cc1		inactive
O=C(O)C(F)(F)C(F)(F)C(F)(F)C(F)(F)C(F)(F)C(F)(F)C(F)(F)C(F)(F)F	0.979% (inactive)	
CCOP(=O)(O)C(N)=O	0.0113% (inactive)	
C[C@]12C=CC3=C4CCC(=O)C=C4CC[C@H]3[C@@H]1CC[C@@H]2O	-0.479% (inactive)	
CC(C)(C)NCC(O)c1ccccc1Cl (stereo not given)	-0.314% [at 35.5 µM] (inactive)	
C=CCc1ccccc1O	-0.482% (inactive)	
COP(=O)(OC)OC(Br)C(Cl)(Cl)Br (stereo not given)	2.93% (inactive)	
C=C(C)C(=O)OCCCCOC(=O)C(=C)C	1.12% (inactive)	
C=CCc1ccc(OC(=O)Cc2ccccc2)c(OC)c1	-1.3% (inactive)	

assay: qHTS assay to identify small molecule agonists of H2AX - cell viability counter screen (AID 1224847); details: CHO-K1 viability, CellTiter-Glo luminescence, 3 h; series mostly up to 154 µM; activity change, negative = cytotoxicity: at the top concentration; further: nearly all actives have a fitted effect of over 30% in size; further: potency means the concentration at half of the fitted maximal effect; on activity change, negative = cytotoxicity: top concentration of the series differs between compounds
Procedure, shortened: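 Compounds tested at 15 concentrations were incubated 3 hr at 37C with wild-type CHO-K1 cells; cellular ATP-based luminescence (CellTiter-Glo) indicated viability.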

SMILES	activity change, negative = cytotoxicity	Potency
CN1C(=O)CN=C(c2ccccc2)c2cc([N+](=O)[O-])ccc21	3.48% [at 70.9 µM] (inactive)	
C1CCNCC1	0.539% (inactive)	
O=C(O)CCCOc1ccc(Cl)cc1Cl		inactive
COc1ccc2c(c1OC)C(=O)O[C@H]2[C@@H]1c2cc3c(cc2CCN1C)OCO3	1.14% [at 70.9 µM] (inactive)	
CNC(=O)Oc1cccc(N=CN(C)C)c1	-7.26% (inactive)	
OCCCl	4.67% (inactive)	
O=S(=O)(c1ccccc1)c1ccccc1	-1.51% (inactive)	
Clc1ccc2ccccc2c1	-0.499% (inactive)	
O=C(NC(=O)c1cc(F)c(F)cc1Cl)Nc1cc(F)ccc1N1CCC(C(=O)O)CC1	-0.867% [at 70.9 µM] (inactive)	
Clc1ccccc1	-0.0999% (inactive)	
O=C(O)COc1cc(Cl)c(Cl)cc1Cl		inactive
SCc1ccccc1	-1.87% (inactive)	
CC(C)[C@@H](C(=O)O[C@@H](C#N)c1cccc(Oc2ccccc2)c1)c1ccc(Cl)cc1		16.2 µM (active)
O=C(O)C(O)C(O)C(=O)O (stereo not given)	3.18% (inactive)	
O=C(O)c1ccc(=O)[nH]c1	2.6% [at 70.9 µM] (inactive)	
Cc1cnc(C2=NC(C)(C(C)C)C(=O)N2)c(C(=O)O)c1 (stereo not given)	-2.49% (inactive)	
CCC[N+](CCC)(CCC)CCC	3.95% (inactive)	

SMILES	activity change, negative = cytotoxicity	Potency
CCCCCCCCn1sccc1=O		50.6 µM (active) and 26.5 µM (active)
Cc1nc2ccccc2c(=O)n1-c1ccccc1Cl	-3% (inactive)	
C[N+]1(CCC(C(N)=O)(c2ccccc2)c2ccccc2)CCCCC1	0.0073% [at 70.9 µM] (inactive)	
CCCCC(CC)COC(=O)c1c(Br)c(Br)c(Br)c(Br)c1C(=O)OCC(CC)CCCC (stereo not given)	6.93% [at 70.9 µM] (inactive)	
CC(C)C1(C)N=C(c2ncccc2C(=O)O)NC1=O (stereo not given)	4.01% (inactive)	
O=S(=O)(Cl)Cl	0.233% (inactive)	
Cc1ccccc1	-1.65% (inactive)	
CCCC1CCCCN1 (stereo not given)	4.19% [at 70.9 µM] (inactive)	
CC1(C)[C@H](C(=O)O[C@H](C#N)c2cccc(Oc3ccccc3)c2)[C@@H]1C=C(Br)Br		inactive
CCCC[P+](CC)(CCCC)CCCC (tested in a mixture with another compound)	2.24% (inactive)	
C[Si](Cn1cncn1)(c1ccc(F)cc1)c1ccc(F)cc1		104 µM (active)
O=C(O)C(F)(F)C(F)(F)C(F)(F)C(F)(F)C(F)(F)C(F)(F)C(F)(F)C(F)(F)F	-5.83% (inactive)	
CCOP(=O)(O)C(N)=O	9.98% (inactive)	
C[C@]12C=CC3=C4CCC(=O)C=C4CC[C@H]3[C@@H]1CC[C@@H]2O		89.2 µM (active) and 75.9 µM (active)
CC(C)(C)NCC(O)c1ccccc1Cl (stereo not given)	-4.74% [at 70.9 µM] (inactive)	
C=CCc1ccccc1O	-1.15% (inactive)	
O=C(NCNC(=O)NC1C(=O)NC(=O)N1CO)NC1C(=O)NC(=O)N1CO (stereo not given)	-3.08% (inactive)	
